Reference: the supplement of paper PMC6897291
Where a name gives a salt, the structure may show the parent alone.

tested on: U-2932; experiment: growth inhibition by drug alone (1 - RLU/untreated control) (fraction); higher = stronger inhibition; details: 1000 nM; time (day): 5; 177Lu-lilotomab satetraxetan 0 ug/ml
Outline: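 With or without 18 h pretreatment by a radiolabelled anti-CD37 antibody conjugate (~600 MBq/mg; 0.5 µg/ml RIVA, 1 µg/ml U-2932), RIVA and U-2932 cells were washed and plated at 3,000 cells/well. Pre-printed compound doses were 10/100 nM for RIVA and 10/1,000 nM for U-2932. Growth inhibition uses RealTime-Glo RLU relative to the untreated no-drug wells. The calculation is 1 − RLU/mean of 48 such wells per plate, with reads daily from day 3 after 1 h at 37°C.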

Row | SMILES | growth inhibition by drug alone
1 | Nc1nc2[nH]cc(CCc3ccc(C(=O)N[C@@H](CCC(=O)O)C(=O)O)cc3)c2c(=O)[nH]1 [Pemetrexed] | 0.965
2 | COc1cc2nccc(Oc3ccc(NC(=O)Nc4cc(C)on4)c(Cl)c3)c2cc1OC [Tivozanib (AV-951)] | 0.0897
3 | CCC(=O)N1CCN(c2ccc(-n3c(=O)ccc4cnc5ccc(-c6cnc7ccccc7c6)cc5c43)cc2C(F)(F)F)CC1 [Torin 1] | 0.866
4 | COc1cccc2c1C(=O)c1c(O)c3c(c(O)c1C2=O)C[C@@](O)(C(=O)CO)C[C@@H]3O[C@H]1C[C@H](N)[C@@H](O)[C@H](C)O1 [Epirubicin Hydrochloride] | 0.975
5 | Clc1ccc(Nc2nnc(Cc3ccncc3)c3ccccc23)cc1 [Vatalanib dihydrochloride (PTK787)] | -0.0105
6 | COc1cc2nccc(Oc3ccc(NC(=O)C4(C(=O)Nc5ccc(F)cc5)CC4)cc3)c2cc1OC [XL-184 free base (Cabozantinib)] | 0.037
7 | C[C@@H](O[C@H]1OCCN(Cc2n[nH]c(=O)[nH]2)[C@H]1c1ccc(F)cc1)c1cc(C(F)(F)F)cc(C(F)(F)F)c1 [Aprepitant (MK-0869)] | -0.0265
8 | COc1cc2c(cc1O)CC[C@@H]1[C@@H]2CC[C@]2(C)[C@@H](O)CC[C@@H]12 [2-Methoxyestradiol] | 0.777
9 | CNCc1ccc(-c2[nH]c3cc(F)cc4c3c2CCNC4=O)cc1 | 0.0516
10 | CC[C@@]1(O)C(=O)OCc2c1cc1n(c2=O)Cc2cc3c(CN(C)C)c(O)ccc3nc2-1 [Topotecan HCl] | 0.977
11 | Nc1cc(C(F)(F)F)c(-c2cc(N3CCOCC3)nc(N3CCOCC3)n2)cn1 | 0.563
12 | CC(C)(C)c1ccc(S(=O)(=O)/C=C/C#N)cc1 | 0.352
13 | C[C@]1(c2nc3c(C(N)=O)cccc3[nH]2)CCCN1 [ABT-888 (Veliparib)] | -0.078
14 | Cc1ccc(NC(=O)c2ccc(CN3CC[C@H](N(C)C)C3)c(C(F)(F)F)c2)cc1Nc1nccc(-c2cncnc2)n1 [Bafetinib (INNO-406)] | -0.073
15 | C[C@]12CC[C@@H]3c4ccc(O)cc4CC[C@H]3[C@@H]1CCC2=O [Estrone] | 0.0242
16 | O=C(c1ccc(OCCN2CCCCC2)cc1)c1c(-c2ccc(O)cc2)sc2cc(O)ccc12 [Evista (Raloxifene Hydrochloride)] | -0.102
17 | CCN(CC)CCNC(=O)c1c(C)[nH]c(/C=C2\C(=O)Nc3ccc(F)cc32)c1C [Sunitinib Malate (Sutent)] | -0.0741
18 | CCOc1ccc(Nc2nc(-c3c(C)nc4ccccn34)cs2)cc1 | 0.979
19 | C=CC(=O)N1CCC[C@@H](n2nc(-c3ccc(Oc4ccccc4)cc3)c3c(N)ncnc32)C1 | 0.729

Row | SMILES | growth inhibition by drug alone
20 | CS(=O)(=O)c1cccc(CNc2nc(Nc3ccc4c(c3)CCC(=O)N4)ncc2C(F)(F)F)c1 | -0.0145
21 | CC(NC(=O)c1ccccc1/N=C/c1c(O)ccc2ccccc12)c1ccccc1 (stereo not drawn) [Sirtinol] | -0.0294
22 | CN(Cc1cnc2nc(N)nc(N)c2n1)c1ccc(C(=O)N[C@@H](CCC(=O)O)C(=O)O)cc1 [Abitrexate (Methotrexate)] | 0.956
23 | OCCn1cc(-c2cnc3nnn(Cc4ccc5ncccc5c4)c3n2)cn1 | -0.175
24 | COc1cc(Nc2ncc(F)c(Nc3ccc4c(n3)NC(=O)C(C)(C)O4)n2)cc(OC)c1OC [R406(free base)] | -0.0439
25 | COc1cccc2c1C(=O)c1c(O)c3c(c(O)c1C2=O)C[C@@](O)(C(=O)CO)C[C@@H]3O[C@H]1C[C@H](N)[C@H](O)[C@H](C)O1 [Doxorubicin (Adriamycin)] | 0.986
26 | CN(NC(=O)CC(=O)NN(C)C(=S)c1ccccc1)C(=S)c1ccccc1 [Elesclomol] | 0.983
27 | CN(C)CCOc1ccc(/C(=C(/CCCl)c2ccccc2)c2ccccc2)cc1 [Toremifene Citrate (Fareston, Acapodene)] | -0.00882
28 | CN1CCN(CCOc2cc(OC3CCOCC3)c3c(Nc4c(Cl)ccc5c4OCO5)ncnc3c2)CC1 [Saracatinib (AZD0530)] | -0.173
29 | CC(C)C[C@H](NC(=O)[C@H](Cc1ccccc1)NC(=O)c1cnccn1)B(O)O [Bortezomib (Velcade)] | 0.985
30 | Cn1cncc1[C@@](N)(c1ccc(Cl)cc1)c1ccc2c(c1)c(-c1cccc(Cl)c1)cc(=O)n2C [Tipifarnib (Zarnestra)] | 0.836
31 | COC(=O)c1ccc2c(C(=Nc3ccc(N(C)C(=O)CN4CCN(C)CC4)cc3)c3ccccc3)c(O)[nH]c2c1 [BIBF1120 (Vargatef)] | -0.113
32 | CC[C@@H]1/C=C(\C)C[C@H](C)C[C@H](OC)[C@H]2O[C@@](O)(C(=O)C(=O)N3CCCC[C@H]3C(=O)O[C@H](/C(C)=C/[C@@H]3CC[C@H](Cl)[C@H](OC)C3)[C@H](C)[C@@H](O)CC1=O)[C@H](C)C[C@@H]2OC [Pimecrolimus] | 0.361
33 | CN(C)CCOc1ccc(-c2nc(-c3ccncc3)c(-c3ccc4c(c3)CC/C4=N\O)[nH]2)cc1 | 0.0221
34 | COc1ccc(CCN2CCN(CCCc3ccccc3)CC2)cc1OC | -0.153
35 | CNC(=O)c1cc(Oc2ccc(NC(=O)Nc3cc(C(C)(C)C)nn3-c3ccc4ncccc4c3)c(F)c2)ccn1 [DCC-2036 (Rebastinib)] | 0.104
36 | CCC(C)(C)C(=O)O[C@H]1C[C@@H](C)C=C2C=C[C@H](C)[C@H](CC[C@@H]3C[C@@H](O)CC(=O)O3)[C@H]21 [Simvastatin (Zocor)] | -0.0695
37 | CCc1ccc(CCOc2ccc(CC3SC(=O)NC3=O)cc2)nc1 (stereo not drawn) [Pioglitazone (Actos)] | -0.0516
38 | O=C(O)C(Cc1c[nH]c2ccccc12)N1C(=O)c2ccccc2C1=O (stereo not drawn) | -0.0679
